Drawing on ChEMBL document CHEMBL5606458, “ASAP - ZIKV NS2B-NS3 protease fluorescence single point” (2024), this text covers inhibition for 36 compounds.

This assay concerns the target Nonstructural protein 3 (Zika virus) (UniProt A0A024AXB9).
[1] abbreviates: PRVABC59, Concentration 15.0 uM, Number of replicates 1.0.

About 160 (5.9%) of roughly 2,700 compounds showed an effect of 50% or more. The list comes from a sample in which strong results are over-represented; it also holds similar structures and randomly drawn compounds.

Sequence of Nonstructural protein 3 (Zika virus) (A0A024AXB9 as listed by the source): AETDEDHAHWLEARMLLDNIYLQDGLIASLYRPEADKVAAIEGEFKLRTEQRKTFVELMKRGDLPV

For `CNC(=O)c1nc(Cl)ccc1NS(=O)(=O)c1ccc(Oc2ccccc2Cl)cc1`, the inhibition (PRVABC59, Concentration 49.5 uM, Number of replicates 2.0, Standard deviation 0.024233932131581936 %) is -1.72%.

For the compound `O=C(Nc1nc(Cl)nc2nc[nH]c12)c1cc(Cl)ccc1NS(=O)(=O)c1ccc(Oc2ccccc2Cl)cc1`, the inhibition under setting [1] is 22.5%.

Regarding `Cc1nn([C@@H](C)c2nnnn2C2CC2)cc1C1CCNCC1`, the inhibition (PRVABC59, Concentration 49.5 uM, Number of replicates 2.0, Standard deviation 2.3033064314790743 %) was -1.29%; the inhibition (PRVABC59, Concentration 99.01 uM, Number of replicates 2.0, Standard deviation 2.6844291293545366 %) is -0.376%; the inhibition (PRVABC59, Concentration 198.0 uM, Number of replicates 2.0, Standard deviation 0.3562668047004051 %) was -3.04%.

In the case of `CC(C)(C)c1csc(NC(=O)c2cc(Cl)ccc2NS(=O)(=O)c2ccc(Oc3ccccc3Cl)cc2)n1`, under setting [1], the inhibition stood at 22.1%.

Take `Cc1cc(CO)c2cccc(Cc3cccc(NC(=O)c4nc(C5CCNCC5)oc4C)c3)c2n1`: the inhibition (PRVABC59, Concentration 49.95 uM, Number of replicates 2.0, Standard deviation 2.83494201600161 %) was -5.64% and the inhibition (PRVABC59, Concentration 99.9 uM, Number of replicates 2.0, Standard deviation 2.936734747350333 %) is -6.74%.

With `Cc1cc(CO)c2cccc(NC(=O)c3nc(C4CCNCC4)oc3C)c2n1`, the inhibition reads like this: (PRVABC59, Concentration 49.95 uM, Number of replicates 2.0, Standard deviation 16.97136657317194 %) 81.5%; (PRVABC59, Concentration 99.9 uM, Number of replicates 2.0, Standard deviation 2.022315036184036 %) 88.9%.

In the case of `Cc1cc(CO)c2cccc(Cc3ccccc3NC(=O)c3nc(-c4ccccc4)oc3C(F)(F)F)c2n1`, the inhibition is, setting by setting: (PRVABC59, Concentration 49.95 uM, Number of replicates 2.0, Standard deviation 1.8373680900098652 %) 5.06%; (PRVABC59, Concentration 99.9 uM, Number of replicates 2.0, Standard deviation 1.2469667752869535 %) 9.26%.

For the compound `Cc1cc(CO)c2cccc(Cc3ccccc3NC(=O)c3nc(C4CCNCC4)oc3C)c2n1`, the inhibition (PRVABC59, Concentration 49.95 uM, Number of replicates 2.0, Standard deviation 3.130141914719793 %) came out at 12.3% and the inhibition (PRVABC59, Concentration 99.9 uM, Number of replicates 2.0, Standard deviation 0.6412983547468495 %) stood at 60.8%.

With `Cc1cc(CO)c2cccc(NC(=O)[C@H]3CCNC3)c2n1`, the inhibition reads like this: (PRVABC59, Concentration 49.95 uM, Number of replicates 2.0, Standard deviation 1.562551081581127 %) -4.16%; (PRVABC59, Concentration 99.9 uM, Number of replicates 2.0, Standard deviation 2.5850257028478962 %) 4.64%.

As to `Cc1cc(CO)c2cccc(NC(=O)c3nc(-c4ccccc4)oc3C(F)(F)F)c2n1`, the inhibition was found to be 15.3% (PRVABC59, Concentration 49.95 uM, Number of replicates 2.0, Standard deviation 2.699761899961709 %) and 24.8% (PRVABC59, Concentration 99.9 uM, Number of replicates 2.0, Standard deviation 2.5993991268892636 %).

As for `Cc1cc(N)c2cc(Cl)cc(Cl)c2n1`, for the setting “PRVABC59, Concentration 99.9 uM, Number of replicates 2.0, Standard deviation 12.824277322413067 %”, the inhibition was -8.83%.

Take `COC(=O)c1ccc(F)c(Cn2cc(C3CCNCC3)c(C)n2)c1`: the inhibition by setting is: (PRVABC59, Concentration 49.5 uM, Number of replicates 2.0, Standard deviation 1.8234550992150553 %) 1.56%; (PRVABC59, Concentration 99.01 uM, Number of replicates 2.0, Standard deviation 0.947622366220452 %) 0.074%; (PRVABC59, Concentration 198.0 uM, Number of replicates 2.0, Standard deviation 0.08409628118336304 %) 3.65%.

Take `COc1cc(COc2cc(C)nc3ncnn23)nc(N2CCNCC2)n1`: the inhibition reads like this: (PRVABC59, Concentration 49.5 uM, Number of replicates 2.0, Standard deviation 2.68247440066745 %) 1.51%; (PRVABC59, Concentration 99.01 uM, Number of replicates 2.0, Standard deviation 1.6078501771858478 %) 0.374%; (PRVABC59, Concentration 198.0 uM, Number of replicates 2.0, Standard deviation 1.0644090707345926 %) 1.09%.

In the case of `O=C(NCCCSc1ccccc1)c1cc(Cl)ccc1NS(=O)(=O)c1ccc(Oc2ccccc2Cl)cc1`, under setting [1], the inhibition was 21.8%.

Consider `N#C[C@@H](NC(=O)c1cc(Cl)ccc1NS(=O)(=O)c1ccc(Oc2ccccc2Cl)cc1)c1ccc(F)cc1`, for which the inhibition under setting [1] is 28.7%.

As to `Cc1cc(CO)c2cccc(Cc3cccc(C(=O)N(c4ncccn4)S(=O)(=O)c4ccc(N)cc4)c3)c2n1`, the inhibition reads like this: (PRVABC59, Concentration 49.95 uM, Number of replicates 2.0, Standard deviation 0.9333358068338657 %) 1.86%; (PRVABC59, Concentration 99.9 uM, Number of replicates 2.0, Standard deviation 0.5295896500552713 %) 17.8%.

As to `Cc1cc(CO)c2cccc(Cc3ccccc3C(=O)N(c3ncccn3)S(=O)(=O)c3ccc(N)cc3)c2n1`, the inhibition (PRVABC59, Concentration 49.95 uM, Number of replicates 2.0, Standard deviation 0.5295893128804832 %) was 2.68% and the inhibition (PRVABC59, Concentration 99.9 uM, Number of replicates 2.0, Standard deviation 0.15206043463069627 %) amounted to 8.61%.

As to `Cc1cc(CO)c2cccc(CC(=O)N(c3ncccn3)S(=O)(=O)c3ccc(N)cc3)c2n1`, the inhibition reads like this: (PRVABC59, Concentration 49.95 uM, Number of replicates 2.0, Standard deviation 0.08143445481880901 %) 93.4%; (PRVABC59, Concentration 99.9 uM, Number of replicates 2.0, Standard deviation 0.09670172922339526 %) 93.5%.

In the case of `c1ccn2c(CNCC3CCOCC3)nnc2c1`, the inhibition runs as follows: (PRVABC59, Concentration 49.5 uM, Number of replicates 2.0, Standard deviation 1.8796463523944162 %) -1.69%; (PRVABC59, Concentration 99.01 uM, Number of replicates 2.0, Standard deviation 2.0631141970669455 %) -2.09%; (PRVABC59, Concentration 198.0 uM, Number of replicates 2.0, Standard deviation 1.9030296768293513 %) -4.01%.

In the case of `Cc1cc(Br)ccc1CNC(=O)c1cc(Cl)ccc1NS(=O)(=O)c1ccc(Oc2ccccc2Cl)cc1`, the inhibition under setting [1] worked out at 27.2%.

As for `O=C(NCCc1nc(-c2ccc(Cl)cc2)no1)c1cc(Cl)ccc1NS(=O)(=O)c1ccc(Oc2ccccc2Cl)cc1`, under setting [1], the inhibition was found to be 20.2%.

With `COc1ccc(NC(C)=O)cc1NC(=O)c1cc(Cl)ccc1NS(=O)(=O)c1ccc(Oc2ccccc2Cl)cc1`, under setting [1], the inhibition turned out to be 55%.

Consider `COc1c(Cl)cccc1NC(=O)c1cc(Cl)ccc1NS(=O)(=O)c1ccc(Oc2ccccc2Cl)cc1`, for which the inhibition under setting [1] was found to be 38.1%.

With `O=C(NCc1nc(-c2ccccn2)no1)c1cc(Cl)ccc1NS(=O)(=O)c1ccc(Oc2ccccc2Cl)cc1`, the inhibition under setting [1] is 54%.

Take `O=C(Nc1ccc(SC(F)(F)F)cc1)c1cc(Cl)ccc1NS(=O)(=O)c1ccc(Oc2ccccc2Cl)cc1`: the inhibition under setting [1] worked out at 45.3%.

`CNC(=O)c1ccccc1NC(=O)c1cc(Cl)ccc1NS(=O)(=O)c1ccc(Oc2ccccc2Cl)cc1`: under setting [1], the inhibition is 12.1%.

As to `COc1cc(NC(=O)c2cc(Cl)ccc2NS(=O)(=O)c2ccc(Oc3ccccc3Cl)cc2)c(Cl)cc1Cl`, the inhibition under setting [1] was determined as 35%.

Regarding `O=C(Nc1ccc(OC(F)F)cc1)c1cc(Cl)ccc1NS(=O)(=O)c1ccc(Oc2ccccc2Cl)cc1`, the inhibition under setting [1] came out at 57.7%.

As to `O=C(NCc1ccc(-c2ccccn2)cc1)c1cc(Cl)ccc1NS(=O)(=O)c1ccc(Oc2ccccc2Cl)cc1`, the inhibition under setting [1] was found to be 31.7%.

As to `O=C(Nc1ccc(C(F)(F)F)cc1)c1cc(Cl)ccc1NS(=O)(=O)c1ccc(Oc2ccccc2Cl)cc1`, the inhibition under setting [1] stood at 26.8%.

On to `O=C(Nc1ccccc1Sc1ccccc1)c1cc(Cl)ccc1NS(=O)(=O)c1ccc(Oc2ccccc2Cl)cc1`, for which the inhibition under setting [1] was 25.8%.

With `O=C(Nc1ccccc1Cc1ccccc1)c1cc(Cl)ccc1NS(=O)(=O)c1ccc(Oc2ccccc2Cl)cc1`, under setting [1], the inhibition turned out to be 55.2%.

For `CN1C(=O)c2ccc(NC(=O)C3CCN(c4ccc(C=O)cc4)CC3)cc2C1=O`, the inhibition (PRVABC59, Concentration 50.0 uM, Number of replicates 1.0) was determined as 28.5%.

Turning to `c1ccc2[nH]c(CC3CCN(c4ncnc5[nH]ccc45)CC3)nc2c1`, the inhibition is -3.7% (PRVABC59, Concentration 49.5 uM, Number of replicates 2.0, Standard deviation 0.8729323765409018 %); 1.52% (PRVABC59, Concentration 99.01 uM, Number of replicates 2.0, Standard deviation 2.6991147561762485 %); 7.18% (PRVABC59, Concentration 198.0 uM, Number of replicates 2.0, Standard deviation 4.214592802372255 %).

In the case of `CC(CNC(=O)c1cc(Cl)ccc1NS(=O)(=O)c1ccc(Oc2ccccc2Cl)cc1)(c1ccccc1)c1ccccc1`, the inhibition under setting [1] was 31.7%.

In the case of `COc1cccc(CCNC(=O)c2cc(Cl)ccc2NS(=O)(=O)c2ccc(Oc3ccccc3Cl)cc2)c1`, under setting [1], the inhibition turned out to be 27.6%.

One may read the inhibition as the relative decrease from the control value, in per cent.
